# According to the supplement of paper PMC6331611:
# ± gives the standard deviation of the averaged measurements. In all, about 1,600 compounds were measured (“normalized intracellular growth (luminescence, IQM-normalized) in RAW264.7 macrophages”: median about 1, lowest 2% from about 0.43 on). This excerpt belongs to a sample that is enriched for the lowest values.
# Tested on: Salmonella enterica serovar Typhimurium SL1344
# Test: normalized intracellular growth (luminescence, IQM-normalized) in RAW264.7 macrophages (fraction of plate interquartile mean); higher = more bacterial growth (less inhibition)
# Settings: 10 µM
SMILES,normalized intracellular growth (time point: T3 (3 h)),normalized intracellular growth (time point: Tfinal (~6 h))
CO[C@H]1C[C@H](O[C@@H]2/C(C)=C/C[C@@H]3C[C@@H](C[C@]4(CC[C@H](C)[C@@H](C5CCCCC5)O4)O3)OC(=O)[C@@H]3C=C(C)/C(=N/O)[C@H]4OC/C(=C\C=C\[C@@H]2C)[C@]43O)O[C@@H](C)[C@@H]1O,1.01 ± 0.064,1.16 ± 0.094
NC(=O)C1(N2CCCCC2)CCN(CCCC(=O)c2ccc(F)cc2)CC1,0.984 ± 0.085,0.965 ± 0.16
O.O.O=C([O-])CN(CCN(CC(=O)[O-])CC(=O)O)CC(=O)O.[Na+].[Na+],0.978 ± 0.021,1.02 ± 0.013
CC[C@H]1OC(=O)[C@H](C)[C@@H](O[C@H]2C[C@@](C)(OC)[C@@H](O)[C@H](C)O2)[C@H](C)[C@@H](O[C@@H]2O[C@H](C)C[C@H](N(C)C)[C@H]2O)[C@](C)(OC)C[C@@H](C)C(=O)[C@H](C)[C@@H](O)[C@]1(C)O,1.09 ± 0.015,0.976 ± 0.071
CCCCC(CC)COC(=O)c1ccccc1O (stereo unspecified),1.05 ± 0.055,0.89 ± 0.17
O=C1/C(=C/c2cccs2)CCC/C1=C\c1cccs1,0.973 ± 0.059,1.06 ± 0.036
NC(=O)NS(=O)(=O)c1ccc(N)cc1,0.98 ± 0.031,0.881 ± 0.095
CN1CC(=O)NC1=N,1.03 ± 0.02,1.1 ± 0.1
COc1c2occc2cc2ccc(=O)oc12,1.15 ± 0.034,1.36 ± 0.076
CCCCCNC(=N)N/N=C/c1c[nH]c2ccc(OC)cc12,1.05 ± 0.1,1.08 ± 0.037
COC(=O)/C=C/C(=O)OC,0.935 ± 0.047,0.937 ± 0.028
CN(C)c1ccc(C(=C2C=CC(=[N+](C)C)C=C2)c2ccc(N(C)C)cc2)cc1,0.8927 ± 0.0022,0.931 ± 0.03
O=C(O)c1cc(O)c2c(c1)[C@H]([C@H]1c3cc(C(=O)O)cc(O)c3C(=O)c3c(O[C@@H]4O[C@H](CO)[C@@H](O)[C@H](O)[C@H]4O)cccc31)c1cccc(O[C@@H]3O[C@H](CO)[C@@H](O)[C@H](O)[C@H]3O)c1C2=O,0.957 ± 0.08,0.961 ± 0.026
Cc1oc(=O)oc1CN1CCN(c2cc3c(cc2F)c(=O)c(C(=O)O)c2n3C(C)S2)CC1 (stereo unspecified),1.14 ± 0.069,0.0187 ± 0.0013
N[C@H]1C(O)O[C@H](CO)[C@@H](O)[C@@H]1O (stereo partly specified),0.967 ± 0.045,0.999 ± 0.058
N=C(NCCCCCCNC(=N)NC(=N)Nc1ccc(Cl)cc1)NC(=N)Nc1ccc(Cl)cc1,0.912 ± 0.078,1.15 ± 0.014
Cc1nc(C)c(Cl)c(O)c1Cl,0.942 ± 0.035,1.16 ± 0.1
FC(F)(F)C(Cl)Br (stereo unspecified),1 ± 0.049,1.08 ± 0.18
Nc1ccn([C@@H]2O[C@H](CO)[C@@H](O)[C@@H]2O)c(=O)n1,0.9664 ± 0.0095,0.997 ± 0.037
CCCCCCCCCc1ccc(OCCOCCOCCOCCOCCOCCOCCOCCOCCO)cc1,0.99 ± 0.013,1.1 ± 0.048
CC(O)CC(C)(C)O (stereo unspecified),1.05 ± 0.086,0.769 ± 0.19
Cc1c(OCC(F)(F)F)ccnc1C[S@@+]([O-])c1nc2ccccc2[nH]1,0.98 ± 0.076,1.18 ± 0.11
CCc1cn([C@H]2C[C@H](O)[C@@H](CO)O2)c(=O)[nH]c1=O,1.09 ± 0.034,0.868 ± 0.01
CC(=O)[C@@]1(O)CC[C@H]2[C@@H]3C=C(Cl)C4=CC(=O)[C@@H]5C[C@@H]5[C@]4(C)[C@H]3CC[C@@]21C,1.06 ± 0.049,0.762 ± 0.26

SMILES,normalized intracellular growth (time point: T3 (3 h)),normalized intracellular growth (time point: Tfinal (~6 h))
O=c1[nH]c(=O)c2ccccc2o1,0.963 ± 0.026,1.02 ± 0.078
CN1CCN(c2c(F)cc3c(=O)c(C(=O)O)cn4c3c2SCC4)CC1,0.982 ± 0.061,0.095 ± 0.094
CC(=O)NCCCCCC(=O)O,0.997 ± 0.019,1.02 ± 0.17
CCC(=O)O[C@H]1[C@H](O[C@@H]2[C@@H](C)[C@H](O[C@H]3C[C@@](C)(OC)[C@@H](O)[C@H](C)O3)[C@@H](C)C(=O)O[C@H](CC)[C@@](C)(O)[C@H](O)[C@@H](C)C(=O)[C@H](C)C[C@@]2(C)O)O[C@H](C)C[C@@H]1N(C)C,0.792 ± 0.092,0.901 ± 0.065
CC(C)NC(=N)NC(=N)Nc1ccc(Cl)cc1,0.664 ± 0.018,0.164 ± 0.01
C[C@H]1C[C@@H]2[C@H]([C@@H](O)C[C@@]3(C)[C@H]2CC[C@]3(O)C(=O)CO)[C@@]2(C)C=CC(=O)C=C12,1.07 ± 0.02,0.417 ± 0.054
CCn1cc(C(=O)O)c(=O)c2cc(F)c(N3CCNCC3)nc21,0.916 ± 0.07,0.245 ± 0.036
C=CCCCCCCCCC(=O)[O-].C=CCCCCCCCCC(=O)[O-].[Zn+2],1 ± 0.048,0.832 ± 0.1
C=C(C)[C@H]1CC=C(C)CC1,0.96 ± 0.013,1.1 ± 0.098
O=C(CCCN1CCC(O)(c2ccc(Cl)cc2)CC1)c1ccc(F)cc1,0.957 ± 0.056,1 ± 0.085
C[C@H]1COc2c(N3CCN(C)CC3)c(F)cc3c(=O)c(C(=O)O)cn1c23,1.245 ± 0.0094,0.00765 ± 0.001
CC(=O)OCC(=O)[C@@]1(O)[C@H](OC(C)=O)C[C@H]2[C@@H]3CCC4=CC(=O)C=C[C@]4(C)[C@@]3(F)[C@@H](O)C[C@@]21C,0.823 ± 0.07,1.2 ± 0.034
OC[C@H]1O[C@H](O[C@]2(CCl)O[C@H](CCl)[C@@H](O)[C@@H]2O)[C@H](O)[C@@H](O)[C@H]1Cl,0.91 ± 0.095,0.0259 ± 0.0051
CCn1cc(C(=O)O)c(=O)c2ccc(C)nc21,0.994 ± 0.03,0.881 ± 0.37
C#C[C@]1(OC(C)=O)CC[C@H]2[C@@H]3CCC4=CC(=O)CC[C@@H]4[C@H]3CC[C@@]21C,1.03 ± 0.046,0.972 ± 0.043
Cc1ccc(S(=O)(=O)NCl)cc1,0.946 ± 0.021,0.902 ± 0.052
COC(=O)N/N=C/c1c[n+]([O-])c2ccccc2[n+]1[O-],0.957 ± 0.032,0.309 ± 0.16
Cc1c2oc3c(C)ccc(C(=O)N[C@@H]4C(=O)N[C@H](C(C)C)C(=O)N5CCC[C@H]5C(=O)N(C)CC(=O)N(C)[C@@H](C(C)C)C(=O)O[C@@H]4C)c3nc-2c(C(=O)N[C@@H]2C(=O)N[C@H](C(C)C)C(=O)N3CCC[C@H]3C(=O)N(C)CC(=O)N(C)[C@@H](C(C)C)C(=O)O[C@@H]2C)c(N)c1=O,0.861 ± 0.057,1.05 ± 0.12
CC(C)CCCC(C)NC(C)C (stereo unspecified),1 ± 0.017,0.999 ± 0.11
O=C([O-])[C@H]1/C(=C/CO)O[C@@H]2CC(=O)N21.[Li+],1.02 ± 0.099,0.812 ± 0.11
N#Cc1ccc2c(c1)N(CCCN1CCC(O)CC1)c1ccccc1S2,1.04 ± 0.014,0.869 ± 0.15
CC(C(=O)O)c1ccc(CC2CCCC2=O)cc1 (stereo unspecified),1.05 ± 0.055,1.06 ± 0.064
CO/N=C(\C(=O)N[C@@H]1C(=O)N2C(C(=O)OCOC(=O)C(C)(C)C)=C(/C=C\c3scnc3C)CS[C@H]12)c1csc(N)n1,0.923 ± 0.047,0.0689 ± 0.074
CN(C)c1cnccn1,0.967 ± 0.046,0.904 ± 0.32
